Laboratory results reported in the supplement of paper PMC6089552.
Hit rate of the full screen: of about 3,200 compounds, about 300 (9.4%) showed activity. The full list was thinned out, with actives kept by preference.

System: A673/TR/shEF
Experiment: cell viability (LOESS-normalised, relative to median of negative controls) (log2 ratio); higher = more viable cells (less compound effect), active = hit call of the paper (over 3 MAD below the median)
Conditions: treatment time: 72 h
Method in brief: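 Doxycycline, present or absent from 24 h before compounds, was used to induce EWS-FLI1 shRNA knockdown in A673/TR/shEF Ewing sarcoma cells at 1,500 per well in 384-well plates. Cells then received library compounds at two or more concentrations, or DMSO controls, for three days. Viability was measured by CellTiter-Glo luminescence on an Envision reader, and per-plate LOESS correction, division by the negative-control median and log2 transformation followed.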

[1] = 0.25 µM, library screen: screen2, EWS-FLI1 expression: high (no doxycycline)
[2] = 0.25 µM, library screen: screen2, EWS-FLI1 expression: low (doxycycline-induced shRNA knockdown)
[3] = 2.5 µM, library screen: screen2, EWS-FLI1 expression: high (no doxycycline)
[4] = 2.5 µM, library screen: screen2, EWS-FLI1 expression: low (doxycycline-induced shRNA knockdown)
[5] = 0.25 µM, library screen: screen1, EWS-FLI1 expression: high (no doxycycline)
[6] = 0.25 µM, library screen: screen1, EWS-FLI1 expression: low (doxycycline-induced shRNA knockdown)
[7] = 2.5 µM, library screen: screen1, EWS-FLI1 expression: high (no doxycycline)
[8] = 2.5 µM, library screen: screen1, EWS-FLI1 expression: low (doxycycline-induced shRNA knockdown)
[9] = 0.025 µM, library screen: screen2, EWS-FLI1 expression: high (no doxycycline)
[10] = 0.025 µM, library screen: screen2, EWS-FLI1 expression: low (doxycycline-induced shRNA knockdown)
[11] = 25 µM, library screen: screen2, EWS-FLI1 expression: high (no doxycycline)
[12] = 25 µM, library screen: screen2, EWS-FLI1 expression: low (doxycycline-induced shRNA knockdown)
[13] = 0.103 µM, library screen: screen3, EWS-FLI1 expression: high (no doxycycline)
[14] = 0.103 µM, library screen: screen3, EWS-FLI1 expression: low (doxycycline-induced shRNA knockdown)
[15] = 0.308 µM, library screen: screen3, EWS-FLI1 expression: high (no doxycycline)
[16] = 0.308 µM, library screen: screen3, EWS-FLI1 expression: low (doxycycline-induced shRNA knockdown)
[17] = 0.926 µM, library screen: screen3, EWS-FLI1 expression: high (no doxycycline)
[18] = 0.926 µM, library screen: screen3, EWS-FLI1 expression: low (doxycycline-induced shRNA knockdown)
[19] = 2.8 µM, library screen: screen3, EWS-FLI1 expression: high (no doxycycline)
[20] = 2.8 µM, library screen: screen3, EWS-FLI1 expression: low (doxycycline-induced shRNA knockdown)
[21] = 8.3 µM, library screen: screen3, EWS-FLI1 expression: high (no doxycycline)
[22] = 8.3 µM, library screen: screen3, EWS-FLI1 expression: low (doxycycline-induced shRNA knockdown)
[23] = 25 µM, library screen: screen3, EWS-FLI1 expression: high (no doxycycline)
[24] = 25 µM, library screen: screen3, EWS-FLI1 expression: low (doxycycline-induced shRNA knockdown)
[25] = 0.025 µM, library screen: screen1, EWS-FLI1 expression: high (no doxycycline)
[26] = 0.025 µM, library screen: screen1, EWS-FLI1 expression: low (doxycycline-induced shRNA knockdown)
[27] = 25 µM, library screen: screen1, EWS-FLI1 expression: high (no doxycycline)
[28] = 25 µM, library screen: screen1, EWS-FLI1 expression: low (doxycycline-induced shRNA knockdown)

Measured: cell viability (log2)

CC(C)(C)[C@]1(O)CCN2CC3c4ccccc4CCc4cccc(c43)[C@@H]2C1 (stereo partly drawn)
inactive: [1] 0.166 | [2] 0.165 | [3] 0.11 | [4] 0.076

CC12CCC3c4ccc(OCc5ccccc5)cc4CCC3C1C[C@@H](O)[C@@H]2O (stereo partly drawn)
inactive: [5] 0.0858 | [6] 0.0634 | [7] 0.147 | [8] 0.17

COc1cc(NC(C)CCCN)c2ncccc2c1 (stereo not drawn)
inactive: [9] 0.0561 | [10] -0.00137 | [5] 0.054 | [6] 0.199 | [1] 0.0891 | [2] 0.0483 | [7] 0.127 | [8] 0.305 | [3] 0.104 | [4] -0.00544 | [12] -0.0311
active: [11] -0.632

CCCCC1=NC2(CCCC2)C(=O)N1Cc1ccc(-c2ccccc2-c2nn[nH]n2)cc1
inactive: [13] 0.107 | [14] 0.0606 | [5] 0.058 | [6] 0.0291 | [15] -0.0112 | [16] 0.0296 | [17] 0.00566 | [18] 0.0237 | [7] 0.0857 | [8] 0.072 | [19] 0.0909 | [20] 0.0243 | [21] 0.0907 | [22] 0.057 | [23] 0.0719 | [24] 0.134

CC(C)[C@@H]1CC[C@@H](C)CC1=O
inactive: [5] 0.057 | [6] 0.0478 | [7] 0.148 | [8] 0.0792

CN1CCCC(n2nc(Cc3ccc(Cl)cc3)c3ccccc3c2=O)CC1 (stereo not drawn)
inactive: [13] 0.00451 | [14] 0.0233 | [15] 0.0154 | [16] 0.0686 | [17] 0.0285 | [18] 0.0485 | [19] 0.0385 | [20] 0.0809 | [21] 0.0197 | [22] 0.0247 | [23] -0.00429 | [24] -0.0202

O=C(c1cc(Cc2n[nH]c(=O)c3ccccc23)ccc1F)N1CCN(C(=O)C2CC2)CC1
inactive: [13] -0.00614 | [14] 0.0146 | [15] -0.0732 | [16] -0.0144 | [17] 0.00937 | [18] 0.0508 | [19] -0.137 | [20] 0.0104 | [21] -0.158 | [22] -0.00135
active: [23] -0.244 | [24] -0.143

CC(=O)[C@H]1CCC2C3CC=C4C[C@@H](OS(=O)(=O)O)CC[C@]4(C)C3CC[C@@]21C (stereo partly drawn)
inactive: [1] 0.147 | [2] 0.0952 | [3] 0.0185 | [4] -0.0104

COc1ccc(-c2coc3c(OC)c(OC)cc(OC)c3c2=O)cc1
inactive: [5] 0.0837 | [6] 0.0693 | [7] 0.102 | [8] 0.078

CCOc1ccccc1N1C(=O)c2cccc3cccc(c23)C1=O
inactive: [5] 0.0619 | [6] 0.0408 | [7] 0.058 | [8] 0.0712

C=CC(=O)N1CCC[C@@H](n2nc(-c3ccc(Oc4ccccc4)cc3)c3c(N)ncnc32)C1
inactive: [13] -0.0901 | [14] 0.0229 | [15] -0.0466 | [16] 0.0297 | [17] 0.021 | [18] 0.0235 | [19] -0.0315 | [20] 0.0823 | [21] -0.0558 | [22] 0.16 | [23] -0.158 | [24] 0.0664

CC(C)(C)n1nc(-c2ccc(Cl)cc2)c2c(N)ncnc21
active: [7] -0.388 | [27] -0.453
inactive: [25] 0.227 | [26] -0.0277 | [5] 0.174 | [6] 0.0475 | [8] 0.0249 | [28] -0.00123

Cc1ccc(-c2nn(C(C)(C)C)c3ncnc(N)c23)cc1
active: [27] -0.108
inactive: [25] 0.00835 | [26] -0.00557 | [5] 0.0184 | [6] 0.0452 | [7] -0.0765 | [8] 0.104 | [28] -0.07

CCc1nc(N)nc(N)c1-c1ccc(Cl)cc1
inactive: [9] 0.129 | [10] 0.0541 | [13] 0.0417 | [14] 0.0477 | [5] 0.0408 | [6] 0.123 | [1] 0.112 | [2] 0.0163 | [15] 0.0837 | [16] 0.135 | [17] 0.0823 | [18] 0.107 | [7] 0.0817 | [8] 0.0354 | [3] 0.122 | [4] 0.129 | [19] 0.0808 | [20] 0.046 | [21] 0.0995 | [22] 0.0615 | [11] 0.0523 | [12] -0.0463 | [23] 0.153 | [24] 0.146

CC(=O)Oc1cc2c(c(C)c1OC(C)=O)CC=C1[C@@]2(C)CC[C@@]2(C)[C@@H]3C[C@](C)(C(=O)O)CC[C@]3(C)CC[C@]12C
inactive: [5] 0.0258 | [6] 0.000386 | [7] 0.0381 | [8] 0.209

CCN1CCN(CC(O)COc2cc(C)c(Cl)c(C)c2)CC1 (stereo not drawn)
inactive: [5] 0.082 | [6] 0.0372 | [7] 0.096 | [8] 0.29

CCCCCCCCCC(=O)N[C@@H](Cc1c[nH]c2ccccc12)C(=O)N[C@@H](CC(N)=O)C(=O)N[C@@H](CC(=O)O)C(=O)NC1C(=O)NCC(=O)N[C@@H](CCCN)C(=O)N[C@@H](CC(=O)O)C(=O)N[C@H](C)C(=O)N[C@@H](CC(=O)O)C(=O)NCC(=O)N[C@H](CO)C(=O)N[C@@H](C(C)CC(=O)O)C(=O)N[C@@H](CC(=O)c2ccccc2N)C(=O)OC1C (stereo partly drawn)
inactive: [13] -0.000338 | [14] -0.000608 | [15] 0.0186 | [16] 0.0343 | [17] 0.103 | [18] 0.0444 | [19] 0.0611 | [20] 0.0124 | [21] 0.0568 | [22] 0.116 | [23] -0.0118 | [24] -0.0633
